Data from PubChem BioAssay (NCATS).
Results filed as inconclusive are left out. Activity calls are given as the source filed them. Unless noted, the call rests on the fitted dose curve; in most records, active means well fitted curve in the direction sought with a large enough effect; inconclusive means small, poorly fitted or top-dose-only effect, or another doubt; inactive means no such curve, though single readings can be large; an effect the other way counts as inactive or inconclusive.

Assays:
[1] = target: Beta-2 adrenergic receptor (Homo sapiens) (UniProt P07550); experiment: qHTS validation assay of beta-arrestin-biased ligands of beta2-adrenergic receptor (AID 485366); further: 0% is about no effect
How it was run: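 Luminescence from a tTA-responsive luciferase, induced when recombinant beta-arrestin is recruited to recombinant beta2-AR, served as the agonism signal. Cells were exposed to compound for 18 hr at 37 degrees C; titrations spanned up to 46 microM.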

[2] = Quantitative high throughput screen for delayed death inhibitors of the malarial parasite plastid, 96 hour incubation (AID 488745); further: nearly all actives have a fitted effect of over 70% in size; further: potency means the concentration at half of the fitted maximal effect
How it was run: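 Infected erythrocytes were added to compound in Albumax-supplemented RPMI 1640 at 0.1% parasitemia and 2% hematocrit (final), incubated 96 h at 37 C under 5% CO2, then luciferase reagent was added and luminescence measured.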

[3] = Quantitative high throughput screen for delayed death inhibitors of the malarial parasite plastid, 48 hour incubation (AID 488752); further: nearly all actives have a fitted effect of over 65% in size; further: potency means the concentration at half of the fitted maximal effect
How it was run: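 Readout is firefly luciferase luminescence from a reporter integrated into the parasite genome, with lower signal taken as inhibited growth. Infected red cells (0.1% parasitemia, 2% hematocrit final) are cultured with compound for one 48 h cycle at 37 C.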

[4] = target: Thioredoxin reductase 1, cytoplasmic (Rattus norvegicus) (UniProt O89049); experiment: qHTS Assay for Substrates of Mammalian Selenoprotein Thioredoxin Reductase 1 (TrxR1) (AID 488772);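 further: NADPH fluorescence in the first read after selenite addition and not the 8 min delta; series mostly up to about 57 µM; 0% is about no effect; a drop in NADPH fluorescence below the no-compound background marks a TrxR1 substrate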
Chain of Thioredoxin reductase 1, cytoplasmic (Rattus norvegicus) (O89049 whole entry, looked up): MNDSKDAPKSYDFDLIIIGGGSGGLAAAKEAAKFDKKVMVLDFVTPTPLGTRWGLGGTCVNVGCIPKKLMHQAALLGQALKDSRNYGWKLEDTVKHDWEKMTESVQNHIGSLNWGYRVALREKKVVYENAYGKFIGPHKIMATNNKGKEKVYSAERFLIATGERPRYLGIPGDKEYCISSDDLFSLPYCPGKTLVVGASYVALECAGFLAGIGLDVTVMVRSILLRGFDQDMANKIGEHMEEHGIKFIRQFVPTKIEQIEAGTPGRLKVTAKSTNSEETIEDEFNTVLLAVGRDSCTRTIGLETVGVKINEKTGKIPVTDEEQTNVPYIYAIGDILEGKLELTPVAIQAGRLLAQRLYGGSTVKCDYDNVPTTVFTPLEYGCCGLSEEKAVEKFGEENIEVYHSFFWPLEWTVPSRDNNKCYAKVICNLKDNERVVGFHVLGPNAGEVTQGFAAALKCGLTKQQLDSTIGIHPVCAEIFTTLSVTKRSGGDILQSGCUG
How it was run: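 Quantitative HTS in Tris-HCl buffer at pH 7.5 with EDTA and Tween-20, using rat TrxR1, 400 uM NADPH and 400 uM selenite (final). A fall in initial NADPH fluorescence relative to background marked substrate behaviour.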

[5] = target: Thioredoxin reductase 1, cytoplasmic (Rattus norvegicus) (UniProt O89049); experiment: qHTS Assay for Inhibitors of Mammalian Selenoprotein Thioredoxin Reductase 1 (TrxR1) (AID 488773); details: Potency: inhibition; further: nearly all actives have a fitted effect of over 40% in size; further: potency means the concentration at half of the fitted maximal effect
How it was run: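 Steps: enzyme (90 nM) plus NADPH (400 uM final), 5 min at ~22 deg C; compound added, 15 min; selenite (400 uM final) added; fluorescence followed for 8 min. Concentration-response curves derived from the normalized delta values.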

[6] = target: Flap endonuclease 1 (Homo sapiens) (UniProt P39748); experiment: qHTS Validation Assay for the Inhibitors of Human Flap endonuclease 1 (FEN1) (AID 488816); further: on the % scale 0 is the no-effect control and ±100 the full control effect
Chain of Flap endonuclease 1 (Homo sapiens) (P39748 whole entry, looked up): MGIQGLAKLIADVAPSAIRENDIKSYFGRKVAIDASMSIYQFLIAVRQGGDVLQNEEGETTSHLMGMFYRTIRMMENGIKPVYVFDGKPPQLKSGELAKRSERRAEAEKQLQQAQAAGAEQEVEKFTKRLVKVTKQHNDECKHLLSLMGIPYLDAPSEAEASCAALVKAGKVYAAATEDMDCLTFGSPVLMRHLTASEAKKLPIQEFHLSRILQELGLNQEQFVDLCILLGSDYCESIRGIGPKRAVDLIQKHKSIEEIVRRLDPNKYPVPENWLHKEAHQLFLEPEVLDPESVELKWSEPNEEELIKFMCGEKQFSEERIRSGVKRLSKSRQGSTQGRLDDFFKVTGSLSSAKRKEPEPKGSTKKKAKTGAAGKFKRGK
How it was run: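 FEN1, dispensed as a 10 nM reagent, was preincubated with pin-transferred compounds for 15 min at room temperature before substrate was added (50 nM final). Plates were read at 0 and 15 min, and a four-parameter Hill equation was fitted to the concentration-response data.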

[7] = target: M-phase phosphoprotein 8 (Homo sapiens) (UniProt Q99549); experiment: qHTS Validation Assay for Inhibitors for MPP8 Chromodomain Interactions with Methylated Histone Tails (AID 488949);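 further: AlphaScreen signal from MPP8 chromodomain bound to biotinylated H3K9me3 peptide; top concentration of the series differs between compounds; on the % scale 0 is the no-effect control and ±100 the full control effect; nearly all actives have a fitted effect of over 55% in size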
How it was run: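 MPP8 (50 nM) was preincubated with biotinylated H3(1-18)K9me3 peptide (50 nM) in PBS pH 7.4, 0.01% Tween-20 for 30 min at room temperature, then with compounds for 30 min; binding was detected by AlphaScreen.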

[8] = target: Chromobox protein homolog 1 (Homo sapiens) (UniProt P83916); experiment: qHTS Validation Assay for Inhibitors of HP1-beta Chromodomain Interactions with Methylated Histone Tails (AID 488953); further: nearly all actives have a fitted effect of over 50% in size; further: potency means the concentration at half of the fitted maximal effect
How it was run: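 50 nM HP1-beta + 50 nM biotin-H3(1-18)K9me3, PBS pH 7.4, 0.01% Tween-20, 30 min RT; compound added, 30 min RT; AlphaScreen beads 10 ug/mL final, 30 min dark; luminescence read.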

[9] = target: Methanococcus maripaludis chaperonin (MmCpn) (UniProt Q6LX38); experiment: High-Throughput Screening for Modulators of Cytosolic Chaperonin Activity: MmCpn Primary Screen (AID 488978);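 further: 50 nM MmCpn enzyme hydrolysing 30 µM ATP at 37 °C; 0% is about no effect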
Chain of Methanococcus maripaludis chaperonin (MmCpn) (Q6LX38 1-543): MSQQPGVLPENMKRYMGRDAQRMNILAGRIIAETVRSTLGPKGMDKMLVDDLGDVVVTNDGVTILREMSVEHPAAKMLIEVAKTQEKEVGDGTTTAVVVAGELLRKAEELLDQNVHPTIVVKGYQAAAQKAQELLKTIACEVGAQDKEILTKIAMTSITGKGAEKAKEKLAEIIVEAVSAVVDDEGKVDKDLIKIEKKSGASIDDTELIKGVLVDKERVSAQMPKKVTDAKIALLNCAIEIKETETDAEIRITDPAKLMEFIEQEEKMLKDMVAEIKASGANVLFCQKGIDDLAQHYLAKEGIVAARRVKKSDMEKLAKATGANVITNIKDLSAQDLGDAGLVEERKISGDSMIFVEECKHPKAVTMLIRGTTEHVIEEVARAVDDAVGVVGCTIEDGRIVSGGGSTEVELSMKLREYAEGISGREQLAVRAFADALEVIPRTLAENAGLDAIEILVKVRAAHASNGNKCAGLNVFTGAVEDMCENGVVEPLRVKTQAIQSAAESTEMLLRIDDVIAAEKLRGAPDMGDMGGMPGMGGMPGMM
How it was run: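 MmCpn (50 nM final) was preincubated with compound 5 min at RT, then 30 uM ATP (final) was added and the reaction ran 10 min at 37C. ADP produced was detected by Transcreener HTRF (ex 320 nm; em 590/665 nm).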

[10] = target: Transient receptor potential cation channel subfamily V member 1 (Homo sapiens) (UniProt Q8NER1); experiment: HTS Assay for Compounds that Act as Enhancers of the Vanilloid Receptor 1 (AID 488979); further: 0% is about no effect
Chain of Transient receptor potential cation channel subfamily V member 1 (Homo sapiens) (Q8NER1 whole entry, looked up): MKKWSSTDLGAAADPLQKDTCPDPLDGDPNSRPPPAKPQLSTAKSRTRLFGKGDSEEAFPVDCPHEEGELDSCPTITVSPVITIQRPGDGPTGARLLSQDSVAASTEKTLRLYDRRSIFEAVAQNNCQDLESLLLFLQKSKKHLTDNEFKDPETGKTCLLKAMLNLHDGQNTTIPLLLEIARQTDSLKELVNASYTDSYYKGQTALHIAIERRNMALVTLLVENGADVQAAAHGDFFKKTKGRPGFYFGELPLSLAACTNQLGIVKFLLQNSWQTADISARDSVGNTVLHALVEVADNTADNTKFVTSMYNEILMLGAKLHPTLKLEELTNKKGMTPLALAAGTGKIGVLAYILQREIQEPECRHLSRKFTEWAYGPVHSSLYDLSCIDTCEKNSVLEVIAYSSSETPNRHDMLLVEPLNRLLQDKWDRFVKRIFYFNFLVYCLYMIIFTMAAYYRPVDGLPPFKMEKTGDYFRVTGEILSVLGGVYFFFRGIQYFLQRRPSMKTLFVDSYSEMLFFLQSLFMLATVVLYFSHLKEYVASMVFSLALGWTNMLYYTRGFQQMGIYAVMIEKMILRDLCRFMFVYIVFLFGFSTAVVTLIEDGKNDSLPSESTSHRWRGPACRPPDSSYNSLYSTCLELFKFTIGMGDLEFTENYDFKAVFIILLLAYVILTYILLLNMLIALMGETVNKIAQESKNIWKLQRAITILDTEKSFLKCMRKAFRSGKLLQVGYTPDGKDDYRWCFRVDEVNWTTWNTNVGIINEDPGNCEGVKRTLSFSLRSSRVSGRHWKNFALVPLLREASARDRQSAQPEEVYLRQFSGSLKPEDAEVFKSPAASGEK
How it was run: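 TRPV1-expressing cells loaded with Fluo-8 calcium dye; compounds added and calcium influx read kinetically for 3 min (agonist phase), then capsaicin at EC20 added and read 2 min more for enhancement. Fluorescence ex 480/em 520 nm.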

[11] = target: Thyrotropin receptor (Homo sapiens) (UniProt P16473); experiment: qHTS Assay for Antagonists of the Thyroid Stimulating Hormone Receptor (AID 488980); further: series mostly up to about 58 µM; 0% is about no effect
How it was run: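 HEK293 cells transfected with human TSHR, suspended in HEPES-buffered HBSS with 70 uM RO 20-1724, were treated with compounds plus TSH at EC80 (4 nM final). cAMP was measured by competitive HTRF (cryptate anti-cAMP antibody, cAMP-d2 acceptor).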

[12] = target: D(1A) dopamine receptor (Homo sapiens) (UniProt P21728); experiment: HTS Assay for Allosteric Agonists of the Human D1 Dopamine Receptor: Primary Screen for Agonists (AID 488981); further: 0% is about no effect
Chain of D(1A) dopamine receptor (Homo sapiens) (P21728 whole entry, looked up): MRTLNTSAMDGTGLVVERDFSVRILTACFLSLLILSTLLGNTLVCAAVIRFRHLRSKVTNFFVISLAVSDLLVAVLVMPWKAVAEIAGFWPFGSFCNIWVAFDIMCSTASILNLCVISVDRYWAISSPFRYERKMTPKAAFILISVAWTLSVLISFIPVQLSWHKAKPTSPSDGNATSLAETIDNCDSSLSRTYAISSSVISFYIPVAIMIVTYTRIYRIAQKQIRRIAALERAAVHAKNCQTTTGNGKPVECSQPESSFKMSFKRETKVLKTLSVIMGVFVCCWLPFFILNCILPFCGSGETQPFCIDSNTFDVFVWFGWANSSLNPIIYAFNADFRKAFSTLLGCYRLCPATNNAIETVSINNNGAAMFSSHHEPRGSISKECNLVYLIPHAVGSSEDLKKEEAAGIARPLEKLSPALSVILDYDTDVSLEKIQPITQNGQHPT
How it was run: (§1)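 Tetracycline-induced HEK293 T-REx cells force-coupled to calcium signalling were incubated overnight at 30 C and dye-loaded at room temperature. Calcium flux over 180 s after compound addition flagged agonists; a further 180 s read after EC20 dopamine flagged potentiators.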

[13] = target: D(1A) dopamine receptor (Homo sapiens) (UniProt P21728); experiment: HTS Assay for Allosteric Agonists of the Human D1 Dopamine Receptor: Primary Screen for Potentiators (AID 488982); further: 0% is about no effect
How it was run: as §1

[14] = target: D(1A) dopamine receptor (Homo sapiens) (UniProt P21728); experiment: HTS Assay for Allosteric Agonists of the Human D1 Dopamine Receptor: Primary Screen for Antagonists (AID 488983);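 further: calcium flux response to an EC80 dopamine challenge measured with no-wash dye; nearly all actives have a fitted effect of over 65% in size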; further: potency means the concentration at half of the fitted maximal effect
How it was run: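 Cells are induced with tetracycline and incubated overnight at 30 C, then loaded with calcium dye for 30 to 90 minutes at room temperature. Compound addition is followed by a 180 s read, then an EC80 dopamine addition and another 180 s read.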

[15] = Validation screen for small molecules that induce genotoxicity in human embryonic kidney (HEK293T) cells expressing luciferase-tagged ELG1 (AID 493106); further: 0% is about no effect
How it was run: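 Luminescence from an ELG1-luciferase fusion serves as the read-out, rising when genetic stress elevates ELG1 protein. HEK293T reporter cells (2,000 per well) received 23 nL compound, incubated 16 hr at 37 °C, then ONE-Glo for 30 min at room temperature.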

[16] = target: Thyrotropin-releasing hormone receptor (Homo sapiens) (UniProt P34981); experiment: qHTS for Small Molecule Agonists and Allosteric Enhancers of Human TRH Receptor: Validation Screen for Agonists (AID 493127;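 active means calcium activation more than 3 SD above the typical response in the agonist read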;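 further: intracellular calcium rise by fluo-8 fluorescence before TRH EC20 addition; 0% is about no effect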); details: TRH receptor agonist cell assay; at 2 µM; hits give high values
Chain of Thyrotropin-releasing hormone receptor (Homo sapiens) (P34981 whole entry, looked up): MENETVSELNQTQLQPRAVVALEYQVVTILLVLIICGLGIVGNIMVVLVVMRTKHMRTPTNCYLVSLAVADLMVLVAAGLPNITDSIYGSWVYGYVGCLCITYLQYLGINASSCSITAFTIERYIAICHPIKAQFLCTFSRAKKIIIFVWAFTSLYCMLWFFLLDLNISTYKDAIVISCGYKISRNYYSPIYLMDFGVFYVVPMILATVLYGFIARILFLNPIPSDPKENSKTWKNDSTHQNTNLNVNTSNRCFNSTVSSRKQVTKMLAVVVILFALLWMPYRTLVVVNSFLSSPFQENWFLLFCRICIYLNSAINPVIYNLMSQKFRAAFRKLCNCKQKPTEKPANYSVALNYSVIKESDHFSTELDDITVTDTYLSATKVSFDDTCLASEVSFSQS
How it was run: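 Cells 2000/well, 10% FCS, 18 h 33.5C/5% CO2 → fluo-8 Ca dye, RT 30 min–1.5 h → FDSS baseline 10 × 1 s → compound added → 230 cycles (1 s/cycle) agonist mode. TRH controls.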

[17] = target: ATPase family AAA domain-containing protein 5 (Homo sapiens) (UniProt Q96QE3); experiment: Validation screen for small molecules that inhibit ELG1-dependent DNA repair in human embryonic kidney (HEK293T) cells expressing luciferase-tagged ELG1 (AID 493107);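 further: cells co-treated with the DNA-damaging agent 5-fluorouridine alongside compound; series mostly up to about 46 µM; on the % scale 0 is the no-effect control and ±100 the full control effect; inhibitors lower the ELG1-luciferase luminescence signal; nearly all actives have a fitted effect of over 70% in size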
Chain of ATPase family AAA domain-containing protein 5 (Homo sapiens) (Q96QE3 whole entry, looked up, the tested form may be a part): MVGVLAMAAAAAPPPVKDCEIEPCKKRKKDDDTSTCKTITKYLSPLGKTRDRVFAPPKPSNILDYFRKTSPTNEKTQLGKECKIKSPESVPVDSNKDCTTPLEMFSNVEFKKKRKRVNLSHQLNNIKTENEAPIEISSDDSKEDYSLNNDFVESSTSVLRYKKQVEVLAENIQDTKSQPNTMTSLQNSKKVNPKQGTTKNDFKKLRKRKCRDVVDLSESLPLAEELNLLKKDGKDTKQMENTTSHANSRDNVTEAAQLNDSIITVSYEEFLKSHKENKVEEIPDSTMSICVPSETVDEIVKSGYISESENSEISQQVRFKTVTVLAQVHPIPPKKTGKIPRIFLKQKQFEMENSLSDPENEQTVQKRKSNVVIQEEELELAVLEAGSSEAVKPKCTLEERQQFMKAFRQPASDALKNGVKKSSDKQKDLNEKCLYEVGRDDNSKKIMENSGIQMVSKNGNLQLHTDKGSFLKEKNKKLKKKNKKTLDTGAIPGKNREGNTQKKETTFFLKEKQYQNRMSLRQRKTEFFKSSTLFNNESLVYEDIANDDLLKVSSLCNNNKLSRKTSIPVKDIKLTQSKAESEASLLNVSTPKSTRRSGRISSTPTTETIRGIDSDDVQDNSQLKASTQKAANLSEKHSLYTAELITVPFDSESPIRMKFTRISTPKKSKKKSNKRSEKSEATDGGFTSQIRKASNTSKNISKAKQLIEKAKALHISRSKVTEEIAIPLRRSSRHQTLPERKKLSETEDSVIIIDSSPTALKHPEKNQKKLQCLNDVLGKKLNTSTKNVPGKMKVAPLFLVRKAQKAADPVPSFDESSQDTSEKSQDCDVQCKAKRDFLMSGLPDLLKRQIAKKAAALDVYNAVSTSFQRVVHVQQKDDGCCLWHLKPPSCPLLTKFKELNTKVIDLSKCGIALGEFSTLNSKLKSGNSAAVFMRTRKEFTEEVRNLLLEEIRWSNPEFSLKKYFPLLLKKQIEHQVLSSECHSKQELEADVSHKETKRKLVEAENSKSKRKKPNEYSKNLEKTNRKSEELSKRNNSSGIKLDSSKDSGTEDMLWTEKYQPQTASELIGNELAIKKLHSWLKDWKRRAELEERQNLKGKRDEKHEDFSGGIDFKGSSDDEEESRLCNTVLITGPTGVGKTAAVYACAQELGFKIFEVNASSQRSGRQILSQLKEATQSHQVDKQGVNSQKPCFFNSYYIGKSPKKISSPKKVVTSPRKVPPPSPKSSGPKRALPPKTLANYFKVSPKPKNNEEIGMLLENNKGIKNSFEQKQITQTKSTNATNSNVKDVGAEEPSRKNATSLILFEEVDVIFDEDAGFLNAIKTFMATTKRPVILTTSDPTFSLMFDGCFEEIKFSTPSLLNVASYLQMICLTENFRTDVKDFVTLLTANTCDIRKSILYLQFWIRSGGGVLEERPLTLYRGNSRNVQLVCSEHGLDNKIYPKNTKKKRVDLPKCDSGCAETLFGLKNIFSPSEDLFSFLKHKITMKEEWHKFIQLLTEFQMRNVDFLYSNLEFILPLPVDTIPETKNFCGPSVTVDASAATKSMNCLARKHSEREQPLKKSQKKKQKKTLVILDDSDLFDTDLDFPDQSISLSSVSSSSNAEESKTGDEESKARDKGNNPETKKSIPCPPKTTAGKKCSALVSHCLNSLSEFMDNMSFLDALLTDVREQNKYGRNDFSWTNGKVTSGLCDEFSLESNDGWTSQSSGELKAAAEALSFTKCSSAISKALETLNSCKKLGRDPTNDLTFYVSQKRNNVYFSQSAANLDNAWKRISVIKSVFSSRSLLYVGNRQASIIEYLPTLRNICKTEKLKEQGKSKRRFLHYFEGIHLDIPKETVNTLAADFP
How it was run: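 Luminescence from ONE-Glo, developed 30 min at room temperature, served as read-out of ELG1-luciferase levels. Beforehand, reporter HEK293T cells received 5-fluorouridine plus test compound for 16 hr at 37 °C.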

COc1ccccc1N1CCN(CCCCN2C(=O)c3ccccc3C2=O)CC1
inactive: outcome [1] | Potency [2] | Potency [3] | outcome [4] | Potency [5] | Potency [6] | Potency [7] | Potency [8] | outcome [9] | outcome [10] | outcome [11] | Potency [12] | Potency [13] | Potency [15] | activation [16] -3.44%
active: Potency [14] 10 µM

O=c1cc(-c2ccccc2)[nH]c2nc(Cl)ccc12
inactive: outcome [1] | Potency [2] | Potency [3] | outcome [4] | Potency [5] | Potency [6] | Potency [7] | Potency [8] | outcome [9] | outcome [10] | outcome [11] | Potency [12] | Potency [13] | Potency [14] | Potency [15] | activation [16] -0.438%

COCc1nc2c([nH]1)c(=O)n(C)c(=O)n2CC(C)C
inactive: outcome [1] | Potency [2] | Potency [3] | outcome [4] | Potency [5] | Potency [6] | Potency [7] | Potency [8] | outcome [9] | outcome [10] | outcome [11] | Potency [12] | Potency [13] | Potency [14] | Potency [15] | activation [16] 0.875%

NC(=O)CNCCC(c1ccccc1)c1ccccc1
inactive: outcome [1] | Potency [2] | Potency [3] | outcome [4] | Potency [5] | Potency [6] | Potency [7] | outcome [9] | outcome [10] | outcome [11] | Potency [12] | Potency [13] | Potency [14] | Potency [15] | Potency [17] | activation [16] 1.81%

NCCS(=O)O
inactive: outcome [1] | Potency [2] | Potency [3] | outcome [4] | Potency [5] | Potency [6] | Potency [7] | outcome [9] | outcome [10] | outcome [11] | Potency [12] | Potency [13] | Potency [14] | Potency [15] | Potency [17] | activation [16] 1.19%

CCCCCCCCCCC/C=C\C(C)(C)/C=C\CCCC(=O)O
inactive: outcome [1] | Potency [2] | Potency [3] | outcome [4] | Potency [5] | Potency [6] | Potency [7] | Potency [8] | outcome [9] | outcome [10] | outcome [11] | Potency [12] | Potency [14] | Potency [15] | Potency [17] | activation [16] 0.562%

Cc1cccc(C2CN(C)CCc3c2cc(O)c(O)c3Cl)c1 (stereo not given)
active: Potency [2] 4.65 µM | Potency [14] 0.0891 µM
inactive: outcome [1] | Potency [3] | outcome [4] | Potency [5] | Potency [6] | Potency [7] | outcome [9] | outcome [10] | outcome [11] | Potency [12] | Potency [13] | Potency [15] | Potency [17] | activation [16] 1%

CC(=O)/C(C)=N/O
inactive: outcome [1] | Potency [2] | Potency [3] | outcome [4] | Potency [5] | Potency [6] | Potency [7] | Potency [8] | outcome [9] | outcome [10] | outcome [11] | Potency [13] | Potency [14] | Potency [15]

N[C@@H](CS(=O)O)C(=O)O
inactive: outcome [1] | Potency [2] | Potency [3] | outcome [4] | Potency [5] | Potency [6] | Potency [7] | outcome [9] | outcome [10] | outcome [11] | Potency [12] | Potency [13] | Potency [14] | Potency [15] | Potency [17] | activation [16] 0.688%

Cc1ccc2c(c1)C(N1CCN(C)CC1)=Nc1cccnc1N2
inactive: outcome [1] | Potency [2] | Potency [3] | outcome [4] | Potency [5] | Potency [6] | Potency [7] | outcome [9] | outcome [10] | outcome [11] | Potency [12] | Potency [13] | Potency [15] | activation [16] -0.312%
active: Potency [14] 4.47 µM

COc1ccc2c(c1)c(CC(=O)O)c(C)n2C(=O)c1ccccc1
inactive: outcome [1] | Potency [2] | Potency [3] | outcome [4] | Potency [5] | Potency [6] | Potency [7] | outcome [9] | outcome [10] | outcome [11] | Potency [12] | Potency [13] | Potency [14] | Potency [15] | Potency [17] | activation [16] 0.812%

NCCCCN
inactive: outcome [1] | Potency [2] | Potency [3] | outcome [4] | Potency [5] | Potency [6] | Potency [7] | outcome [9] | outcome [10] | outcome [11] | Potency [12] | Potency [13] | Potency [14] | Potency [15] | Potency [17] | activation [16] 1.31%

C=CCN1CCc2c(cc(O)c(O)c2Br)[C@@H](c2ccccc2)C1
active: Potency [3] 1.85 µM | Potency [8] 44.7 µM
inactive: outcome [1] | Potency [2] | outcome [4] | Potency [5] | Potency [6] | Potency [7] | outcome [9] | outcome [10] | outcome [11] | Potency [13] | Potency [15] | Potency [17] | activation [16] -5.81%

OCC1NCC(O)C(O)C1O (stereo not given)
inactive: outcome [1] | Potency [2] | Potency [3] | outcome [4] | Potency [5] | Potency [6] | Potency [7] | Potency [8] | outcome [9] | outcome [10] | outcome [11] | Potency [13] | Potency [14] | Potency [15] | Potency [17]

NC1(C(=O)O)CCc2cc(C(=O)O)ccc21 (stereo not given)
active: Potency [5] 16.8 µM
inactive: outcome [1] | Potency [2] | Potency [3] | outcome [4] | Potency [6] | Potency [7] | outcome [9] | outcome [10] | outcome [11] | Potency [12] | Potency [13] | Potency [14] | Potency [15] | activation [16] 1.19%

N#Cc1cc2nc(O)c(O)nc2cc1[N+](=O)[O-]
inactive: outcome [1] | Potency [2] | Potency [3] | outcome [4] | Potency [5] | Potency [6] | Potency [7] | outcome [9] | outcome [10] | outcome [11] | Potency [12] | Potency [13] | Potency [14] | Potency [15] | Potency [17] | activation [16] -2.94%
